Some test systems named below: SR leukemia; RPMI-8226 leukemia; OVCAR-8 ovarian; OVCAR-5 ovarian; OVCAR-4 ovarian; SK-OV-3 ovarian; IGROV1 ovarian; OVCAR-3 ovarian; HS 578T breast; NCI/ADR-RES ovarian.
What all share (assay): NCI-60 one-dose screen, 48 h (100 = growth as untreated, 0 = no growth, -100 = all killed)
Details in all cases: 10 µM unless noted

The values that follow come from PubChem BioAssay (NCI).

Structures are written as SMILES. Compounds without any hit were thinned out: in the full panel of roughly 83,000, 20% have a hit.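 Negative percent growth values reflect cell death: -40 means 40% of the cells present at the start died, and -100 means all died.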 Unmarked numbers belong to inactive results. The source made the active and inactive calls. How the source made its calls: active means growth percent below 10; inactive means the rest.

As for `COc1cccc(OC)c1Oc1c(-c2nc3ccccc3s2)c(C)nn1-c1ccccc1`, the growth is 6.99% (active) in the test with SR leukemia; 57.6% in the test with RPMI-8226 leukemia; 72.2% in the test with OVCAR-8 ovarian; 73.8% in the test with OVCAR-5 ovarian; 63.4% in the test with OVCAR-4 ovarian; 75.3% in the test on SK-OV-3 ovarian. The growth in the test on IGROV1 ovarian is 46.5%; in the test with OVCAR-3 ovarian, 89.6%; in the test with HS 578T breast, 78.3%; in the test on NCI/ADR-RES ovarian, 64.7%.
`CCN(CC)CCN(CCN(CC)CC)c1ccccc1`: the growth was 111% in the test with SR leukemia; 103% in the test with RPMI-8226 leukemia; 91.4% in the test with OVCAR-8 ovarian; 94.3% in the test with OVCAR-5 ovarian; 101% in the test with OVCAR-4 ovarian; 92.7% in the test with SK-OV-3 ovarian. Further, the growth with IGROV1 ovarian was 90%; in the test on OVCAR-3 ovarian, 109%; in the test with HS 578T breast it was 89.2%; in the test on NCI/ADR-RES ovarian it was 100%.
Regarding `N#Cc1c(Nc2ccc(F)cc2)n[nH]c1-c1cccs1`, the growth with SR leukemia is 107%; in the test on RPMI-8226 leukemia, 97.3%; in the test on OVCAR-8 ovarian it was 105%; in the test on OVCAR-5 ovarian, 100%; in the test with OVCAR-4 ovarian it was 92%; with SK-OV-3 ovarian it was 115%. Further, the growth in the test with IGROV1 ovarian was 71.8%; in the test with OVCAR-3 ovarian, 109%; in the test with HS 578T breast it was 101%; with NCI/ADR-RES ovarian it was 100%.
`COc1ccc(/C=C/C(=O)c2cc3c(N)c(C(=O)Nc4ccccc4C)sc3nc2C)cc1`: the growth in the test with SR leukemia was 15.2%; in the test on RPMI-8226 leukemia it was -7.33% (active); with OVCAR-8 ovarian, 6.22% (active); in the test with OVCAR-5 ovarian it was 36.6%; with OVCAR-4 ovarian it was 54%; in the test with SK-OV-3 ovarian it was 21.2%. In addition, the growth in the test on IGROV1 ovarian is 30.6%; in the test with OVCAR-3 ovarian it was 1.23% (active); with HS 578T breast, 10.4%; with NCI/ADR-RES ovarian it was 7.7% (active).
Consider `Oc1c(CN2CCCC2)cc(COCc2ccccc2)c2cccnc12`, for which the growth with SR leukemia is 12.4%; in the test with RPMI-8226 leukemia, 16.7%; with OVCAR-8 ovarian, 9.92% (active); in the test with OVCAR-5 ovarian, 43.1%; with OVCAR-4 ovarian, 14.3%; with SK-OV-3 ovarian, -4.92% (active). For the same molecule, the growth was 16.4% in the test on IGROV1 ovarian, 18.1% in the test with OVCAR-3 ovarian, 64.5% with HS 578T breast and -7.48% (active) with NCI/ADR-RES ovarian.
Regarding `Cn1ccnc1C(=O)/C=C/c1ccc(C(=O)Nc2ccc(F)cc2)cc1`, the growth with SR leukemia is 2.09% (active); in the test on RPMI-8226 leukemia, -17.1% (active); in the test with OVCAR-8 ovarian, 18.3%; with OVCAR-5 ovarian, 21.4%; in the test with OVCAR-4 ovarian, 28.5%; in the test on SK-OV-3 ovarian, 59.1%. Further, the growth was 7.02% (active) in the test with IGROV1 ovarian, 10.8% in the test with OVCAR-3 ovarian, 40.9% in the test on HS 578T breast and 11.2% in the test with NCI/ADR-RES ovarian.
Take `COc1ccc(C2=Nc3c(N)ncnc3NC(c3cccc(Nc4ccnc5cc(C(F)(F)F)ccc45)c3)C2)cc1` (stereo not given): the growth in the test with SR leukemia was 5.09% (active); in the test with RPMI-8226 leukemia, 11.8%; in the test on OVCAR-8 ovarian, 67.9%; with OVCAR-5 ovarian it was 92.3%; in the test on OVCAR-4 ovarian, 67.2%; with SK-OV-3 ovarian it was 69.3%. For the same molecule, the growth was 66.4% with IGROV1 ovarian, 78.2% with OVCAR-3 ovarian, 55.3% in the test on HS 578T breast and 65.3% in the test with NCI/ADR-RES ovarian.
As for `Cn1c(O)c(C(/C=C/c2ccccc2)=Nc2ccccc2N)c(=O)n(C)c1=O`, the growth in the test on SR leukemia is -19.7% (active); in the test on RPMI-8226 leukemia, 58.7%; in the test with OVCAR-8 ovarian it was 107%; in the test on OVCAR-5 ovarian, 83.4%; in the test with OVCAR-4 ovarian it was 101%; in the test with SK-OV-3 ovarian, 110%. For the same molecule, the growth in the test on IGROV1 ovarian was 77.4%; in the test with OVCAR-3 ovarian, 105%; in the test with HS 578T breast, 110%; with NCI/ADR-RES ovarian, 96.5%.
`Cc1cccc(NC(=O)CSc2nc3ccc([N+](=O)[O-])cc3[nH]2)c1`: the growth is 96.2% with SR leukemia; 55.5% with RPMI-8226 leukemia; 83.6% in the test on OVCAR-8 ovarian; 99.2% in the test with OVCAR-5 ovarian; 59.3% in the test with OVCAR-4 ovarian; 88.2% in the test with SK-OV-3 ovarian. For the same molecule, the growth in the test on IGROV1 ovarian was 87.4%; in the test with OVCAR-3 ovarian, 72.7%; in the test with HS 578T breast, 83.4%; with NCI/ADR-RES ovarian, 74.4%.
For the molecule `Clc1ccc(-c2nc(-c3c[nH]c4ncccc34)cs2)cc1`, the growth in the test with SR leukemia was 85.4% [100 µM]; in the test with RPMI-8226 leukemia, 91.4% [100 µM]; in the test on OVCAR-8 ovarian it was 29.7% [100 µM]; with OVCAR-5 ovarian, 73.7% [100 µM]; in the test with OVCAR-4 ovarian, 28.3% [100 µM]; in the test with SK-OV-3 ovarian, 29.3% [100 µM]. The growth is 72.7% [100 µM] with IGROV1 ovarian, 68.7% [100 µM] in the test on OVCAR-3 ovarian, 44.3% [100 µM] in the test with HS 578T breast and 41.2% [100 µM] in the test with NCI/ADR-RES ovarian.
As for `COc1ccc(C2=NN(C(=O)c3cc(OC)c(OC)c(OC)c3)C(c3ccc(N(C)C)cc3)C2)cc1` (stereo not given), the growth with SR leukemia is 15.3%; in the test on RPMI-8226 leukemia, -27.9% (active); in the test on OVCAR-8 ovarian, 29.3%; in the test with OVCAR-5 ovarian it was 64.7%; with OVCAR-4 ovarian it was 35.2%; in the test on SK-OV-3 ovarian it was 35.4%. The growth was -8.59% (active) with IGROV1 ovarian, 5.03% (active) with OVCAR-3 ovarian, 13.6% in the test on HS 578T breast and -5.85% (active) in the test with NCI/ADR-RES ovarian.
Turning to `Cc1c2ccccc2nc2c1ccc1cccnc12`, the growth with SR leukemia is 85.9%; with RPMI-8226 leukemia, 64.8%; in the test on OVCAR-8 ovarian, 91.7%; in the test on OVCAR-5 ovarian, 83.5%; in the test on OVCAR-4 ovarian, 51.7%; in the test on SK-OV-3 ovarian it was 116%. For the same molecule, the growth is 15% in the test with IGROV1 ovarian, -1.84% (active) with OVCAR-3 ovarian, 117% in the test with HS 578T breast and 60.9% in the test with NCI/ADR-RES ovarian.
Turning to `O=S(=O)(c1ccccc1)N1CCCN(c2nc(-c3ccccc3)nc3nc(-c4ccccc4)oc23)CC1`, the growth in the test on SR leukemia is 104%; in the test on RPMI-8226 leukemia it was 98.1%; in the test with OVCAR-8 ovarian it was 104%; with OVCAR-5 ovarian it was 106%; in the test with OVCAR-4 ovarian, 105%; in the test on SK-OV-3 ovarian, 103%. Besides, the growth with IGROV1 ovarian is 100%; in the test with OVCAR-3 ovarian, 117%; with HS 578T breast, 116%; in the test on NCI/ADR-RES ovarian, 104%.
